The values that follow come from PubChem BioAssay.

The source made the active and inactive calls.

Assay [1] concerns Plasmodium falciparum Sir2 (PF13_0152, Sir2A). The assay can be described thus: Plasmodium falciparum Sir2A binding compounds – biochemical, small-molecule microarray, 635 nm fluorescence, primary screen (AID 1098).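 Further: score merges spot fluorescence intensity with its signal-to-noise ratio.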 To be noted: fluorescence 635 nm, higher = more signal.
Assay [2] is described as follows: probe aDKK1 binding to arrayed compounds – biochemical, biotinylated probe, 635/667 nm fluorescence, primary screen (AID 1099).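 Further: score merges 667nm spot fluorescence with signal to noise across triplicate slides.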 As to conditions: small-molecule microarray, higher = more signal.
Assay [3] can be described thus: probe aCHRDL2 binding to arrayed compounds – biochemical, biotinylated probe, 635/667 nm fluorescence, primary screen (AID 1100). To be noted: small-molecule microarray, higher = more signal.
Assay [4] in a line: change in splice reporter luminescence, either direction, cell-based, HEK293, spliceosome inhibition project, primary screen (AID 1101).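 Further: HEK293 cells carrying a splicing-competent luciferase reporter gene; test concentration not given here.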 To be noted: HEK293 splicing luciferase reporter, 24 h, higher = more signal, called active from +8 up or from −8 down. (A reporter such as luciferase makes a cellular process visible.)
Assay [5] concerns the target Fibroblast growth factor 10 (Homo sapiens) (UniProt O15520). The assay can be described thus: compounds binding fibroblast growth factor 10 – biochemical, small-molecule microarray, 635 nm fluorescence, primary screen (AID 1102). To be noted: FGF10 binding, fluorescence 635 nm, higher = more signal.
The test system of assay [6] is glycogen synthase kinase-3 (GSK3A per assay name; protocol says GSK3B). In words: compounds binding glycogen synthase kinase-3 – biochemical, small-molecule microarray, 635 nm fluorescence, GSK3A, primary screen (AID 1103). Further: the record names both GSK3A and GSK3B. To be noted: fluorescence 635 nm, higher = more signal.
Assay [7] has as its target Epidermal growth factor receptor (Homo sapiens) (UniProt P00533). The assay can be described thus: compounds binding epidermal growth factor receptor – biochemical, small-molecule microarray, 635 nm fluorescence, primary screen (AID 1104).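 Further: score merges 667 nm emission intensity with spot signal to noise over triplicate slides.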 As to conditions: EGFR binding, higher = more signal.
Assay [8] concerns the target Follistatin-related protein 3 (Homo sapiens) (UniProt O95633). In words: compounds binding follistatin-related protein 3 – biochemical, small-molecule microarray, 635 nm fluorescence, primary screen (AID 1105).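 Further: score merges emission near 667 nm and signal to noise per printed spot across three slides.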 As to conditions: FSTL3 binding, higher = more signal.
Assay [9] deals with Dickkopf-related protein 1 (Homo sapiens) (UniProt O94907). The assay can be described thus: small molecules binding DKK1 protein – biochemical, small-molecule microarray, 635 nm fluorescence scan, primary screen (AID 1106).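 Further: score merges emission near 667 nm with signal to noise over three replicate slides.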 As to conditions: higher = more signal.
Sequence of Dickkopf-related protein 1 (Homo sapiens) (O94907 whole entry, looked up): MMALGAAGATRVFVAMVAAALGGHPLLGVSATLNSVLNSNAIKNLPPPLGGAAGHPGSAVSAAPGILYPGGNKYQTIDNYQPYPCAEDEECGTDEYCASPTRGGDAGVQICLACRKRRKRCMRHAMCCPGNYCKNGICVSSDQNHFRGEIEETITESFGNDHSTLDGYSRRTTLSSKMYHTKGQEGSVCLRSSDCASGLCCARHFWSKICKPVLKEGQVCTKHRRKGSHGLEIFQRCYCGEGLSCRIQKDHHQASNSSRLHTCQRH
In assay [10] the test system is Inhibin beta A chain (activin A). In words: small molecules binding activin A – biochemical, small-molecule microarray, 635 nm fluorescence scan, primary screen (AID 1107).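 Further: mouse activin A protein probed at 4.33 µg/mL on printed slides; score merges bound-protein fluorescence near 667 nm with spot signal-to-noise.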 To be noted: INHBA, higher = more signal.
The test system of assay [11] is Human papillomavirus type 1a protein E7 (residues 44-93). In words: small molecules binding HPV E7 44-93 – biochemical, small-molecule microarray, residues 44-93, 635 nm fluorescence, primary screen (AID 1108).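 Further: E7 fragment applied at 1 µg/mL in TBST for 1 h at 4 C; score combines spot fluorescence with its signal to noise ratio.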 As to conditions: fluorescence 635 nm, higher = more signal.
Assay [12] is described as follows: hepatitis C replication reporter changes, two-sided – Huh7 cells, luciferase reporter, HCV replication inhibitor project, primary screen (AID 1109).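 Further: huh7 hepatoma cells harbouring a luciferase neomycin HCV replicon reporter; luciferase luminescence as measure of HCV replicon replication; test concentration not given here.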 As to conditions: Huh7 HCV replicon luciferase reporter, 48 h; higher = more signal.
Assay [13] concerns the target Left-right determination factor 2 (Homo sapiens) (UniProt O00292). In words: small molecules binding LEFTY2 protein – biochemical, small-molecule microarray, 635 nm fluorescence scan, primary screen (AID 1110). As to conditions: higher = more signal.
Assay [14] addresses Calmodulin-1 (Homo sapiens) (UniProt P0DP23). In words: small molecules binding calmodulin-1 with EGTA – biochemical, small-molecule microarray, Cy5-labelled CALM1, profiling panel (AID 1111).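 Further: labelled calmodulin applied in Tris saline Tween buffer holding calcium plus EGTA and DTT.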 As to conditions: Cy5-CALM1 binding fluorescence, higher = more signal.
For assay [15] the target is unchanged. In words: small molecules binding Ca-loaded calmodulin-1 – biochemical, small-molecule microarray, Cy5-labelled CALM1, plus calcium, artefact control for SMM control-protein annotation, profiling panel (AID 1112).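 Further: score merges spot fluorescence with signal to noise from triplicate slides.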 As to conditions: Cy5-CALM1 binding fluorescence, higher = more signal.
A short description of assay [16]: probe aWnt5a binding to arrayed compounds – biochemical, biotinylated probe, 635/667 nm fluorescence, primary screen (AID 1113).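 Further: score merges 667 nm fluorescence intensity with signal-to-noise per printed feature.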 To be noted: small-molecule microarray, higher = more signal.
Assay [17] is described as follows: probe aShh binding to arrayed compounds – biochemical, biotinylated probe, 635/667 nm fluorescence, primary screen (AID 1114).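 Further: probe is biotin-labelled aShh protein from a stem cell growth factor screen; measures binding of labelled protein to compounds printed on the slide; score merges feature fluorescence at 667 nm with signal-to-noise.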 To be noted: small-molecule microarray, higher = more signal.
Assay [18] in a line: probe aNog binding to arrayed compounds – biochemical, biotinylated probe, 635/667 nm fluorescence, primary screen (AID 1115).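 Further: probe is biotinylated aNog protein used at 0.15 µg/mL for 1 h at 4 C; z-score combines 667 nm fluorescence of each spot with its signal to noise.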 To be noted: small-molecule microarray, higher = more signal.
The target of assay [19] is Torsin-1A-interacting protein 1 (Homo sapiens) (UniProt Q5JTV8). The assay can be described thus: compound microarray binding of lysate hLAP1 – cell lysate, small-molecule microarray, COS7 lysate, 635/667 nm fluorescence, primary screen (AID 1116). To be noted: 635 nm fluorescence, higher = more signal.
Sequence of Torsin-1A-interacting protein 1 (Homo sapiens) (Q5JTV8 whole entry, looked up): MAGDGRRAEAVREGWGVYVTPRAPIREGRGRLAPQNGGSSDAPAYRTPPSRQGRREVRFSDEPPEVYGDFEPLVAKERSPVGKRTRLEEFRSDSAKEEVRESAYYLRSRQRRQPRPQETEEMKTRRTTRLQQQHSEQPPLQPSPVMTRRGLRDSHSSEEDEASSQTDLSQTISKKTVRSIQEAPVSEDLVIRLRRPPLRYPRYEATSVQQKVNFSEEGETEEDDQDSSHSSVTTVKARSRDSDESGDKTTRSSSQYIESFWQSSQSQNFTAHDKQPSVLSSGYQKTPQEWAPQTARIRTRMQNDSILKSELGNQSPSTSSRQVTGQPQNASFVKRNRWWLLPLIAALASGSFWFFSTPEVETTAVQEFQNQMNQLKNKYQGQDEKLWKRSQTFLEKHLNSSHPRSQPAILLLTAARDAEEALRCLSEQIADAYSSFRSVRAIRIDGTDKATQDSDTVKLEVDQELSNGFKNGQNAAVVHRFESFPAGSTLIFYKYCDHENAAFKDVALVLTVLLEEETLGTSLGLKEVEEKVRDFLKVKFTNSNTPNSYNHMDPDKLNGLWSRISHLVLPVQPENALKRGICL
The target in assay [20] is Alpha-bungarotoxin (Bungarus multicinctus) (UniProt P60615). In words: compounds binding labelled alpha-BTX control protein – biochemical, small-molecule microarray, Alexa647 label, 635/667 nm fluorescence, artefact control for SMM control protein annotation, profiling panel (AID 1117). As to conditions: alpha-BTX-A647 binding fluorescence, higher = more signal.
Sequence of Alpha-bungarotoxin (Bungarus multicinctus) (P60615 whole entry, looked up): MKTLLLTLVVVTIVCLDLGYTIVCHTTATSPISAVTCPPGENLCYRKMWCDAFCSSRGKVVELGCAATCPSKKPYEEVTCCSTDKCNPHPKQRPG

Sequence of Follistatin-related protein 3 (Homo sapiens) (O95633 whole entry, looked up): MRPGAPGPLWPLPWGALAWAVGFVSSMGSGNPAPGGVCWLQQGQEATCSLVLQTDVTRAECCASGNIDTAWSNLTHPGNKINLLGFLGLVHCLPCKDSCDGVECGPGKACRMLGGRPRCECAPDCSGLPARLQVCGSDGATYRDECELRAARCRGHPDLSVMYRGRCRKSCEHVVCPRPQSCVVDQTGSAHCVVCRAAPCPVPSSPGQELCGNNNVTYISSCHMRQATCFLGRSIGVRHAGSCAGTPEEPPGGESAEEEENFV
Sequence of Left-right determination factor 2 (Homo sapiens) (O00292 whole entry, looked up): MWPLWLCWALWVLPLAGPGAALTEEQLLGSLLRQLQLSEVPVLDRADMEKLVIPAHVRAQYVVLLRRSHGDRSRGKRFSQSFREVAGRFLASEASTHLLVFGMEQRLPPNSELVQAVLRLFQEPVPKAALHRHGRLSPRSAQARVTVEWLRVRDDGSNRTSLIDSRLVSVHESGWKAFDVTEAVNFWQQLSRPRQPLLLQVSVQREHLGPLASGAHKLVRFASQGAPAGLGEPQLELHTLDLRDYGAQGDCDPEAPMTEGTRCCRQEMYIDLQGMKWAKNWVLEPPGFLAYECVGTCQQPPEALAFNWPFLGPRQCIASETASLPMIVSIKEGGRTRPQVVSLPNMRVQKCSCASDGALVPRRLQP
Sequence of Epidermal growth factor receptor (Homo sapiens) (P00533 whole entry, looked up): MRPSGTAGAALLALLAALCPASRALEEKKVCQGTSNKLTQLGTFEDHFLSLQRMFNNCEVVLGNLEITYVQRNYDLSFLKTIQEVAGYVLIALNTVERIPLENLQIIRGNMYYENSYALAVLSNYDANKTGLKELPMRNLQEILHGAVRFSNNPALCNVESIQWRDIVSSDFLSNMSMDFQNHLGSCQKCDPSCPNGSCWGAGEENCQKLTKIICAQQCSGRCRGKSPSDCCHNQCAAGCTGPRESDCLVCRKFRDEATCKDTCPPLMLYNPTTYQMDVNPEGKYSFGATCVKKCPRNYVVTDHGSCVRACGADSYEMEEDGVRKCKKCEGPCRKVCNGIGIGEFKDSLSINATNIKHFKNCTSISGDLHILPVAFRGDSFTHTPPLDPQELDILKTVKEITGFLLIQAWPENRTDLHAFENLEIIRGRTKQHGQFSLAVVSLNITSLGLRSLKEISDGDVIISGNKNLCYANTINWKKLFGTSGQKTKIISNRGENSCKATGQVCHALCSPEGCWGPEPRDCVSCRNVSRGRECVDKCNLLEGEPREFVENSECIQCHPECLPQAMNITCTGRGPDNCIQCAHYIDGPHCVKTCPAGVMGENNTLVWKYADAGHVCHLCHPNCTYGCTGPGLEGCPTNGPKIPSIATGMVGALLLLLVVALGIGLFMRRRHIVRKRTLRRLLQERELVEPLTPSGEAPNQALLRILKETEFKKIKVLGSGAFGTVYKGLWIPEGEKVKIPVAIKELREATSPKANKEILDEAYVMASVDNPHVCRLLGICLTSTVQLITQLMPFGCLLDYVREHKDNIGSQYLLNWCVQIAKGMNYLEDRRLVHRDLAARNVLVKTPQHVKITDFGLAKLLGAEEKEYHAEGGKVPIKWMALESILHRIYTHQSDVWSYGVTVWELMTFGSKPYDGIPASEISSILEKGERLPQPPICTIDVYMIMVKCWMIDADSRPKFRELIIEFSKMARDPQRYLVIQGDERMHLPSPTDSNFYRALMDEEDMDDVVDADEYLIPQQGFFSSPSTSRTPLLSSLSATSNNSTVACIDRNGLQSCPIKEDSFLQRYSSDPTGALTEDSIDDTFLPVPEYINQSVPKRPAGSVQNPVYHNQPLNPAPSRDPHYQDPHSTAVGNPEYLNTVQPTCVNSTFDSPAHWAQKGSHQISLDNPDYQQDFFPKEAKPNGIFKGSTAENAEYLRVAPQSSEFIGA
Sequence of Fibroblast growth factor 10 (Homo sapiens) (O15520 whole entry, looked up): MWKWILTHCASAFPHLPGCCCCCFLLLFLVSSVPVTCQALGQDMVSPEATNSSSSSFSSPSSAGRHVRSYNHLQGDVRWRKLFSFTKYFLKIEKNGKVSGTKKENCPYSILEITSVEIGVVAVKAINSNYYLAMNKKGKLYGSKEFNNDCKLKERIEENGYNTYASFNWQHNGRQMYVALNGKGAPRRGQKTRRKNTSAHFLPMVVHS

For `CO[C@H]1COC(=O)[C@H](C)NC(=O)CC=C[C@@H](C)[C@H](NS(=O)(=O)c2ccc(C)cc2)COC(=O)[C@@H](OCc2ccccc2)C=C[C@@H]1C`, the composite z-score is -0.189 in assay [1]; -0.667 in [2]; -0.97 in assay [3]; 0.0808 in assay [5]; 0.258 in assay [6]; 0.286 in assay [7]. The composite z-score in assay [8] was 0.512; in assay [9], 1.37; in assay [10], 0.51; in assay [11], -0.117; in assay [13] it was 0.449; in assay [14] it was -0.967. In addition, the composite z-score in assay [15] is -1.02; in assay [16] it was -0.248; in assay [17] it was -0.167; in assay [18], -0.173; in assay [19], -0.141; in assay [20], -0.606. The z-score in [4] was -0.138 (inactive); in assay [12], -0.179.

Regarding `COCCOC(=O)N1C(=O)[C@@]2(c3cc(C#CCCO)ccc31)[C@H](c1ccc(O)cc1)N1[C@H](c3ccccc3)[C@H](c3ccccc3)OC(=O)[C@H]1[C@@H]2C(=O)Nc1nc2ccccc2s1`, the composite z-score is 0.762 in assay [1]; -0.0965 in assay [2]; -0.148 in [3]; 1.33 in assay [5]; 1.32 in assay [6]; 0.562 in assay [7]. Besides, the composite z-score in assay [8] stood at 1.44; in assay [9], 0.685; in [10], 0.364; in [11], 1.37; in assay [13] it was 0.704; in assay [14], 0.207. For the same molecule, the composite z-score in [15] is -0.567; in assay [16] it was -0.0256; in assay [17], -0.167; in assay [18], -0.223; in assay [19] it was 0.234; in assay [20] it was 1.46. Moreover, the values for the z-score in assay [4] and in assay [12] were -1.13 (inactive) and 0.688, respectively.

Take `CC/C=C/C(=O)N(C[C@@H]1CCCO1)[C@@H]1CC(C(=O)NCCO)=C[C@H](Oc2c(I)cc(CO)cc2OC)[C@H]1O`: the composite z-score in [1] is -0.251; in assay [2] it was -0.154; in assay [3], -0.162; in assay [5], 0.541; in [6], -0.208; in assay [7] it was 0.0798. For the same molecule, the composite z-score was -0.434 in [8]; 0.554 in [9]; 0.0756 in assay [10]; -0.2 in assay [11]; 0.208 in [13]; -0.33 in [14]. In addition, the composite z-score was determined as 0.0262 in assay [15]; 0.497 in assay [16]; 0.138 in [17]; 0.124 in assay [18]; 0.371 in assay [19]; 0.515 in [20]. Besides, the z-score in [4] was -1.44 (inactive); in [12], -0.277.

In the case of `CCCC/C=C/[C@H]([C@@H](O)Cc1ccccc1)N(CC#Cc1ccccc1)Cc1ccccc1Br`, the composite z-score in assay [1] is -0.488; in assay [2] it was 0.113; in assay [3], 1.26; in assay [5], -1.47; in assay [6] it was -0.749; in assay [7], -1.77. Moreover, the composite z-score in assay [8] is -1.55; in assay [9], -2.53; in assay [10] it was 0.109; in [11], -0.373; in [13], -1.81; in assay [14], -0.269. Moreover, the composite z-score in assay [15] was 0.74; in [16], -0.166; in assay [17], -0.366; in [18] it was -0.132; in assay [19] it was -0.356; in assay [20], -0.647. The values for the z-score in assay [4] and in [12] were -0.669 (inactive) and -1.29, respectively.

Take `[N-]=[N+]=Nc1ccccc1C[C@@]1(C(=O)N2CCOCC2)N=C(c2ccc(OCCCO)cc2)O[C@@H]1c1ccccc1N=[N+]=[N-]`: the composite z-score came to 0.668 in assay [1]; 1.35 in assay [2]; 1.13 in assay [3]; 0.997 in assay [5]; 1.29 in assay [6]; 0.215 in [7]. For the same molecule, the composite z-score in assay [8] stood at 1.28; in assay [9] it was 0.444; in [10], 0.937; in assay [11], 0.457; in [13], 0.095; in [14] it was 1.04. Besides, the composite z-score was 0.804 in [15]; -0.0398 in assay [16]; 0.102 in assay [17]; 0.293 in assay [18]; 0.842 in [19]; 2 in [20]. Moreover, the z-score is 0.144 (inactive) in assay [4] and -2.29 in [12].

As to `O=C1OCC=C[C@H]2OC34C=CCN(Cc5ccccc5)C(=O)[C@H]3N(CCCCCO)C(=O)[C@@H]4[C@@H]12` (stereo not given in full), the composite z-score in [1] was 1.41; in assay [2] it was -0.212; in assay [3], 0.528; in assay [5], -0.606; in assay [6], -0.447; in [7], -1.36. For the same molecule, the composite z-score in assay [8] is -0.647; in assay [9], -1.01; in assay [10] it was 0.18; in assay [11], -0.646; in assay [13] it was -1.84; in assay [14], -0.398. The composite z-score was 1.08 in assay [15]; -0.169 in assay [16]; -0.138 in assay [17]; 0.161 in assay [18]; -0.328 in assay [19]; -1.52 in [20]. For the same molecule, the z-score was -1.45 (inactive) in [4] and -0.615 in assay [12].

In the case of `Cc1ccc(S(=O)(=O)N[C@H]2COC(=O)CC=C[C@H](C)COC(=O)N[C@@H](C)C(=O)CC=C[C@@H]2C)cc1`, the composite z-score in [1] was 0.38; in [2] it was -0.589; in [3] it was -1.38; in assay [5], 0.588; in assay [6] it was 0.604; in assay [7] it was 0.831. The composite z-score in [8] is 1.4; in assay [9], 2.08; in assay [10], 0.283; in assay [11], -0.417; in assay [13] it was 1.05; in [14], -0.643. Besides, the composite z-score was -1.39 in assay [15]; -0.1 in [16]; -0.0243 in assay [17]; -0.345 in [18]; 0.0478 in assay [19]; 0.0411 in assay [20]. In addition, the z-score in assay [4] was -0.381 (inactive); in assay [12], -0.47.

Regarding `COC(=O)C[C@H]1O[C@]2(C(=O)N(Cc3ccccc3)c3ccc(I)cc32)[C@@H](C)[C@@H]1[Si](C)(C)c1ccc(OC)cc1`, the composite z-score in assay [1] was -0.237; in assay [2], 0.19; in [3], 0.533; in [5], 0.0095; in assay [6], -1.19; in assay [7], -0.398. For the same molecule, the composite z-score in [8] was -0.192; in assay [9], -0.524; in assay [10] it was 0.413; in [11], -1.02; in assay [13], -0.0651; in assay [14] it was 0.267. The composite z-score in [15] is 0.286; in [16], -0.0462; in assay [17], 0.0062; in assay [18], -0.208; in assay [19] it was -0.267; in [20], 0.13. In addition, the figures for the z-score in [4] and in assay [12] were -0.853 (inactive) and 0.486, respectively.
